According to PubChem BioAssay (Tox21):
Inconclusive results are not listed. Unmarked numbers belong to inactive results. The source made the active and inactive calls. Unless noted, calls come from the whole dose curve.

Experiment: qHTS assay for small molecules that induce genotoxicity in human embryonic kidney cells expressing luciferase-tagged ATAD5 (AID 651632; active = well fitted activation curve with a large enough effect in the repeat runs; note: nearly all actives have a fitted effect of over 15% in size)
Details: HEK293T ATAD5-luciferase induction, 16 h; series mostly up to 83.3 µM; activation: at the top concentration
Summary of the method: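 Cells were seeded at 2,000 per well, dosed with compound, and incubated 16 hr at 37C in 5% CO2. Luciferase activity was then quantified after a 30 min room-temperature incubation with Amplite.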
% is set by controls: 0 for no effect and ±100 for the full control effect.

In the case of `C[C@]12CCC(=O)C=C1CC[C@H]1[C@@H]3CC[C@](O)(C(=O)CO)[C@@]3(C)C[C@H](O)[C@@]12F`, the outcome is reported as “inactive”.
With `CO/N=C(/C(=O)N[C@@H]1C(=O)N2C(C(=O)[O-])=C(C[n+]3ccn4ncccc43)CS[C@H]12)c1nsc(N)n1` the outcome was “inactive”.

First: CCCCCCCCCCOC(C)=O
Second: CC1=C(C(=O)O)N2C(=O)[C@@H](NC(=O)[C@H](N)C3=CCC=CC3)[C@H]2SC1
The “activation” value of the first is lower: -1.46% for the first, 2.67% for the second.

First: CC1(C)O[C@H]2CC(=O)OC[C@]23[C@H]2CC[C@@]4(C)[C@H](c5ccoc5)OC(=O)[C@H]5O[C@]54[C@]2(C)C(=O)C[C@@H]13
Second: CC12CCC(C1)C(C)(C)C2O (centres undefined)
The “activation” value of the first is higher: 3.1% for the first, 0.79% for the second.

Going from `O=[N+]([O-])c1c(Cl)cc(Cl)cc1Cl` to `O=Cc1ccccc1Cl`, the “activation” value rises from -4.44% to 1.7%.

Going from `OCC1CCC(CO)CC1` (centres undefined) to `CC(C)CO`, the “activation” value rises from 1.07% [at 95.3 µM] to 2.96% [at 95.3 µM].

Experiment: qHTS assay for small molecule agonists of the p53 signaling pathway - cell viability (AID 651633);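 note: p53RE-bla HCT reporter cells with a stable beta-lactamase p53 reporter; nearly all actives have a fitted effect of over 30% in size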
Details: p53RE-bla HCT-116 viability, ATP luminescence, 16 h; series mostly up to 83.3 µM; activity change, negative = cytotoxicity: at the top concentration
Summary of the method: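 p53RE-bla cells were treated with compound for 16 hours at 37 C. Cytotoxicity was then measured as CellTiter-Glo luminescence after 30 min at room temperature.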

Compared with `CC(O)COC(C)(C)C` (centres undefined), `CC(C)CCOC(=O)c1ccccc1` is lower in “activity change, negative = cytotoxicity” value: 16.4% for the first, -15.1% for the second.

Compared with `CCCCC1CCC(O)CC1` (centres undefined), `CC12CCC(C1)C(C)(C)C2O` (centres undefined) is lower in “activity change, negative = cytotoxicity” value: 7.31% for the first, 4.28% for the second.

Going from `CC(=O)O[C@H]1C[C@@H]2CC[C@@]1(C)C2(C)C` to `C=C(C)[C@@H]1CC=C(C)CC1`, the “activity change, negative = cytotoxicity” value rises from 6.63% to 18.3%.

Compared with `CCCCCCCCCCOC(C)=O`, `COC(=O)c1cccc(Cl)c1` is higher in “activity change, negative = cytotoxicity” value: -18.4% for the first, 1.13% for the second.

Going from `O=C[O][Al]([O]C=O)[O]C=O` to `O=Cc1ccccc1Cl`, the “activity change, negative = cytotoxicity” value falls from 19.9% to 10.6%.

First: C#CCN[C@@H]1CCc2ccccc21
Second: c1ccc2cnccc2c1
The “activity change, negative = cytotoxicity” value of the first is higher: 7.63% for the first, -27.4% for the second.

Going from `Cc1c(N)cccc1Cl` to `O=[N+]([O-])c1c(Cl)cc(Cl)cc1Cl`, the “activity change, negative = cytotoxicity” value falls from 14.1% to -8.88%.

Going from `c1ccc(B(c2ccccc2)c2ccccc2)cc1` to `CC1=NN(c2ccc(S(=O)(=O)O)cc2)C(=O)C1`, the “activity change, negative = cytotoxicity” value rises from 5.2% to 18.8%.

Compared with `O=C1CCCCO1`, `O=C(NCN1CCOCC1)c1cnccn1` is higher in “activity change, negative = cytotoxicity” value: 9.19% for the first, 12.3% for the second.

Going from `CC1(C)O[C@H]2CC(=O)OC[C@]23[C@H]2CC[C@@]4(C)[C@H](c5ccoc5)OC(=O)[C@H]5O[C@]54[C@]2(C)C(=O)C[C@@H]13` to `CC1=C(C(=O)O)N2C(=O)[C@@H](NC(=O)[C@H](N)C3=CCC=CC3)[C@H]2SC1`, the “activity change, negative = cytotoxicity” value rises from -8.76% to 4.28%.

First: Cn1c(=O)c2[nH]c(Br)nc2n(C)c1=O
Second: N#Cc1cscn1
The “activity change, negative = cytotoxicity” value of the first is lower: -5.86% for the first, 16.4% for the second.

In the case of `C[C@]12CCC(=O)C=C1CC[C@H]1[C@@H]3CC[C@](O)(C(=O)CO)[C@@]3(C)C[C@H](O)[C@@]12F`, the outcome is reported as “inactive”.
For `c1ccc2c(CC3=NCCN3)cccc2c1`, the outcome was “inactive”.
With `CO/N=C(/C(=O)N[C@@H]1C(=O)N2C(C(=O)[O-])=C(C[n+]3ccn4ncccc43)CS[C@H]12)c1nsc(N)n1` the outcome was “inactive”.

Going from `OCC1CCC(CO)CC1` (centres undefined) to `CCO`, the “activity change, negative = cytotoxicity” value falls from 11.5% [at 95.3 µM] to 10.5% [at 95.3 µM].

First: CCCCOCC(C)O (centres undefined)
Second: C=CCCCC
The “activity change, negative = cytotoxicity” value of the first is higher: 18.2% [at 95.3 µM] for the first, -16.9% [at 95.3 µM] for the second.

Going from `CC/C(C)=N\O[Si](C)(O/N=C(\C)CC)O/N=C(\C)CC` to `CC(C)CO`, the “activity change, negative = cytotoxicity” value rises from -6.43% [at 95.3 µM] to 11.7% [at 95.3 µM].

For `C=CC/C=C/C`, the “activity change, negative = cytotoxicity” value was -25.7% [at 95.3 µM].

Compared with `CN1CCOC(c2ccccc2)c2ccccc2C1` (centres undefined), `[O]=[Mo](=[O])=[O]` is lower in “activity change, negative = cytotoxicity” value: 29% [at 39.1 µM] for the first, -6.74% [at 39.1 µM] for the second.
